Data on 14 sequences can be found in the supplement of paper PMC6555819.

What all share (assay): PBM binding z-score (relative to random genomic background probes); higher = stronger binding; sequences stand for … in GC…GCGATTGACAGCGTAGAATGAAGG
Test [1] relates to RARg:RXRa (NR concentration 270 nM, RXRa partner concentration 90 nM). The gist of the method: (§1)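 Binding buffer was PBS pH 7.4 with 2% milk, 0.02% Triton X-100, 1 mM DTT, 0.2 mg/mL BSA and 0.4 mg/ml salmon testes DNA. In it, ligand-free nuclear receptor dimers were incubated 1 h on custom Agilent 4×180K protein-binding microarrays carrying double-stranded probes. Antibodies against each partner (one per run) detected binding, and z-scores were calculated against random background probes after regression normalization of scanned fluorescence.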

The subject of test [2] is RARg homodimer (NR concentration 270 nM). The gist of the method: as §1
Test [3] relates to RXRa DBDmut IVT, anti-RXR (DBD mutation: RXRa K156A/R161A, NR concentration 90 nM). Summed up: as §1
The test system of test [4] is RXRa homodimer (NR concentration 180 nM). The gist of the method:
as §1

The subject of test [5] is THRa:RXRa (NR concentration 90 nM, RXRa partner concentration 90 nM). The gist of the method:
as §1

For test [6], the system named is THRa homodimer (NR concentration 90 nM). Summed up:
as §1

Test [7] has as its system VDR homodimer (NR concentration 270 nM). The gist of the method: as §1

Turning to TCTCGGAGGACACTAAAGGTCAGAGCTCGACATC, the PBM binding z-score in test [1] stood at 4.4; in test [2], 4.68; in test [3], 1.11; in test [4], 3.98; in test [5], 3.48; in test [6], 1.1. The sequence further yielded a PBM binding z-score in test [7] of 0.787.
TAGCCTAGGTCATGGGCCAGTGTACCACGCGAAC: the PBM binding z-score in test [1] came out at 4.41; in test [2] it was 4.65; in test [3], 0.252; in test [4], 3.76; in test [5], 3.13; in test [6] it was 1.23. This sequence had a PBM binding z-score in test [7] of 0.706.
For ATCGAAAGGTCGTGAGGTAAGTATACAGAAAGGC, the PBM binding z-score in test [1] was determined as 4.63; in test [2] it was 3.93; in test [3], 1.25; in test [4] it was 5.18; in test [5], 3.09; in test [6], 1.01. This sequence also had a PBM binding z-score in test [7] of 1.24.
As to ATCGAAAGGTCGACGAGGTGAGTAAACACCGTTT, the PBM binding z-score in test [1] is 4.4; in test [2], 4.12; in test [3], 0.855; in test [4], 4.54; in test [5], 3.78; in test [6], 0.706. In test [7], this sequence had a PBM binding z-score of 0.649.
Take AGAATGAGGTTACTAAAGATCAGGGAAACGCTTG: the PBM binding z-score in test [1] came to 1.61; in test [2], 1.25; in test [3], 0.94; in test [4], 1.59; in test [5], 2.19; in test [6] it was 0.398. Also, the PBM binding z-score in test [7] came to 0.00246.
For CCGAGTTGGTCAAGGTCACACACGCTATAGGTAC, the PBM binding z-score came to 4.58 in test [1]; 4.8 in test [2]; 3.18 in test [3]; 4.46 in test [4]; 4.24 in test [5]; 4.39 in test [6]. The same sequence had a PBM binding z-score in test [7] of 4.74.
Take ATCGAAAGGTCCACGAGGTGAGTATACACCGTTT: the PBM binding z-score in test [1] worked out at 1.13; in test [2] it was 1.3; in test [3], 0.571; in test [4], 0.952; in test [5] it was 1.96; in test [6], 0.835. In test [7], this sequence came in with a PBM binding z-score of 0.691.
In the case of CCTTACGGGTCACGAGGTTGTAGCACGACGAGCG, the PBM binding z-score was found to be 5.67 in test [1]; 5.42 in test [2]; 2.05 in test [3]; 6.5 in test [4]; 3.19 in test [5]; 0.351 in test [6]. For the same sequence, the PBM binding z-score in test [7] worked out at 1.99.
Consider ACGCGGAGGACAAAGGTCAGAGCTACGCCAGTGA, for which the PBM binding z-score was 6.23 in test [1]; 5.34 in test [2]; 0.687 in test [3]; 5.4 in test [4]; 3.38 in test [5]; 0.463 in test [6]. In test [7], the PBM binding z-score was found to be 0.908.
On to CCGAGGAGGTTACGAGGGGGCATTCAGTGCGAAT, for which the PBM binding z-score in test [1] was 4.21; in test [2] it was 3.17; in test [3], 2.24; in test [4] it was 3.28; in test [5], 4.49; in test [6], 0.537. In test [7], this sequence yielded a PBM binding z-score of 3.87.
Consider GCTTACAGGTCAAAGGTTATAGCATGAATAGAAT, for which the PBM binding z-score in test [1] amounted to 7.18; in test [2], 5.44; in test [3], 2.31; in test [4] it was 9.21; in test [5] it was 4.11; in test [6], 0.393. The PBM binding z-score in test [7] is 1.47.
Turning to AGAATGGGGTTATACGTAGATCAGGGAAGAAAGT, the PBM binding z-score in test [1] came out at 2.66; in test [2] it was 0.984; in test [3], 2.16; in test [4], 4.17; in test [5], 2.8; in test [6], 1.53. Further, in test [7], the PBM binding z-score was 1.86.
On to TAGCCTAGGTCATGCGGGCCAATATAGTGTCGGC, for which the PBM binding z-score is 3.98 in test [1]; 4.36 in test [2]; 0.554 in test [3]; 3.1 in test [4]; 3.14 in test [5]; 0.979 in test [6]. Besides, the PBM binding z-score in test [7] stood at 0.902.
Take AGTCAAAGTGCATCTAGGTAACGTAAGATATGCT: the PBM binding z-score in test [1] is 1.07; in test [2], 1.23; in test [3], 1.55; in test [4], 0.663; in test [5] it was 1.31; in test [6], -0.154. The same sequence registered a PBM binding z-score in test [7] of 0.36.
